± gives the standard deviation of the averaged measurements.

The subject of one experiment is IMR-90. The experiment is described as follows: relative cell viability (ATPlite) vs untreated control (fraction); higher = less toxic. The following applies: 1 µM; 72 h. (In ATP-based viability assays light output follows the ATP content of the culture.)
The test system of experiment [1] is K562. The description is as above. The following applies: 1 µM; 72 h.
Experiment [2] deals with K562. The experiment is described as follows: relative cell viability (ATPlite) vs untreated control, with imatinib (fraction); higher = less toxic. The following applies: 1 µM; 72 h; imatinib 0.125 µM.

`O=C1c2ccccc2-c2nc3nnnn3nc21` [PDK1/Akt/Flt Dual Pathway Inhibitor]: the relative cell viability was 0.856 ± 0.069 in the experiment on IMR-90, 0.028 ± 0.0014 in the experiment on K562 [1] and 0.0249 ± 0.0025 in the experiment on K562 [2].

On to `COc1cc2ncnc(Nc3ccc(Cl)cc3Cl)c2cc1OC` [Ste11 MAPKKK Activation Inhibitor], for which the values for the relative cell viability with IMR-90, with K562 [1] and in the experiment with K562 [2] were 0.946 ± 0.13, 0.802 ± 0.084 and 0.71 ± 0.076, respectively.

For `CN1C(=O)C(Cc2c[nH]c3ccccc23)NC1=S` (configuration not stated) [Necrostatin-1], the relative cell viability in the experiment on IMR-90 amounted to 0.915 ± 0.058; with K562 [1], 0.921 ± 0.1; in the experiment with K562 [2], 0.785 ± 0.044.

On to `Oc1cccc(-c2nc(N3CCOCC3)c3oc4ncccc4c3n2)c1`, for which the relative cell viability with IMR-90 was determined as 0.958 ± 0.099; in the experiment with K562 [1] it was 0.741 ± 0.015; with K562 [2], 0.513 ± 0.045.

Consider `c1ccc2c(-c3ccncc3)c[nH]c2c1` [Rho Kinase Inhibitor III, Rockout], for which the results for the relative cell viability in the experiment with IMR-90, in the experiment with K562 [1] and in the experiment on K562 [2] were 0.814 ± 0.19, 0.833 ± 0.097 and 0.683 ± 0.029, respectively.

For `O=C1NC(=O)c2c1c1c3ccccc3[nH]c1n1cncc21` [Isogranulatimide], the relative cell viability in the experiment with IMR-90 was found to be 1.01 ± 0.063; in the experiment on K562 [1], 0.837 ± 0.077; in the experiment on K562 [2], 0.773 ± 0.049.

In the case of `Fc1ccc(-c2nc3n(c2-c2ccncc2)CCS3)cc1`, the relative cell viability in the experiment with IMR-90 came to 0.999 ± 0.12; with K562 [1], 0.845 ± 0.071; in the experiment on K562 [2], 0.737 ± 0.058.

For `NC(=O)Nc1sc(-c2ccccc2)cc1C(N)=O` [IKK-2 Inhibitor VI], the results for the relative cell viability in the experiment with IMR-90, with K562 [1] and in the experiment with K562 [2] were 0.942 ± 0.1, 0.861 ± 0.097 and 0.695 ± 0.056, respectively.

In the case of `O=C1C(=Cc2ccc(O)cc2)C2=Nc3ccccc3C2=C1C1=C2C(=Nc3ccccc32)C(=Cc2ccc(O)cc2)C1=O` [Scytonemin, Lyngbya sp.], the relative cell viability is 0.834 ± 0.054 with IMR-90, 0.986 ± 0.052 in the experiment with K562 [1] and 0.821 ± 0.089 with K562 [2].

For the compound `N#C/C(=C(/N)Sc1ccccc1N)c1cccc(C(O)c2ccncc2)c1` (configuration not stated) [MEK Inhibitor I], the relative cell viability in the experiment on IMR-90 turned out to be 1.02 ± 0.1; in the experiment on K562 [1], 0.732 ± 0.045; in the experiment on K562 [2], 0.581 ± 0.03.

With `Cc1cncc2cccc(S(=O)(=O)N3CCCN(C(=O)CN)C[C@@H]3C)c12` [Rho Kinase Inhibitor IV], the relative cell viability was found to be 1.05 ± 0.12 in the experiment with IMR-90, 0.809 ± 0.065 in the experiment on K562 [1] and 0.669 ± 0.031 with K562 [2].

Take `CC[C@@H](CO)Nc1nc(NCc2ccc(-c3ccccn3)cc2)c2ncn(C(C)C)c2n1` [CR8, (S)-Isomer]: the results for the relative cell viability with IMR-90, in the experiment with K562 [1] and in the experiment with K562 [2] were 0.107 ± 0.035, 0.0828 ± 0.015 and 0.0705 ± 0.018, respectively.

With `Cn1nc2c3c(cccc31)C(=O)c1ccccc1-2` [JNK Inhibitor, Negative Control], the results for the relative cell viability in the experiment with IMR-90, in the experiment on K562 [1] and in the experiment on K562 [2] were 1.02 ± 0.11, 0.869 ± 0.083 and 0.733 ± 0.038, respectively.

For `CNc1cc2c(Nc3cccc(Br)c3)ncnc2cn1`, the relative cell viability amounted to 1.04 ± 0.053 with IMR-90, 0.995 ± 0.043 in the experiment with K562 [1] and 0.807 ± 0.023 in the experiment on K562 [2].

As to `COc1cc2ncnc(Nc3ccc(Oc4ccccc4)cc3)c2cc1OC` [Src Kinase Inhibitor I], the relative cell viability in the experiment with IMR-90 was determined as 0.956 ± 0.063; with K562 [1] it was 0.839 ± 0.088; in the experiment on K562 [2], 0.692 ± 0.05.

As for `CC(C)n1cnc2c(NCc3ccccc3)nc(NCCCO)nc21` [Bohemine], the relative cell viability worked out at 1.03 ± 0.066 with IMR-90, 0.9 ± 0.074 with K562 [1] and 0.797 ± 0.029 in the experiment on K562 [2].

For the compound `CSc1nc(-c2ccnc(NC(C)c3ccccc3)c2)c(-c2ccc(F)cc2)[nH]1` (configuration not stated) [p38 MAP Kinase Inhibitor III], the relative cell viability in the experiment on IMR-90 stood at 1.03 ± 0.072; in the experiment with K562 [1], 0.909 ± 0.024; in the experiment on K562 [2], 0.735 ± 0.038.

Take `O=C(c1cc2cc(O)ccc2[nH]1)c1cc2cc(O)ccc2[nH]1` [Flt-3 Inhibitor II]: the relative cell viability in the experiment with IMR-90 is 1.04 ± 0.085; with K562 [1], 0.461 ± 0.026; in the experiment with K562 [2], 0.418 ± 0.035.

With `CC(C)(C)c1ccc(S(=O)(=O)Nc2ccc(-n3ccnc3)cc2)cc1` [Stem-Cell Factor/c-Kit Inhibitor, ISCK03], the relative cell viability is 0.897 ± 0.068 in the experiment on IMR-90, 0.818 ± 0.096 in the experiment on K562 [1] and 0.742 ± 0.038 with K562 [2].

On to `c1ccc(-c2cnc(Nc3ccc(OCCN4CCCC4)cc3)s2)cc1` [Flt-3 Inhibitor III], for which the relative cell viability in the experiment on IMR-90 was determined as 0.924 ± 0.052; in the experiment on K562 [1] it was 0.916 ± 0.065; in the experiment with K562 [2] it was 0.797 ± 0.031.

With `COc1ccc(OC)c2c(=S)c3ccccc3[nH]c12`, the relative cell viability worked out at 0.981 ± 0.051 in the experiment on IMR-90, 0.927 ± 0.054 with K562 [1] and 0.795 ± 0.041 with K562 [2].

In the case of `COc1cc(SC)ccc1C(=O)N1CCC(Cc2ccccc2)CC1` [p38 MAP Kinase Inhibitor VI, JX401], the relative cell viability turned out to be 1.03 ± 0.094 in the experiment with IMR-90, 0.807 ± 0.042 in the experiment with K562 [1] and 0.716 ± 0.023 with K562 [2].

In the case of `O=C(Nc1ccc(Cl)cc1)c1ccccc1NCc1ccncc1` [VEGF Receptor Tyrosine Kinase Inhibitor II], the relative cell viability in the experiment on IMR-90 amounted to 0.987 ± 0.064; with K562 [1], 0.852 ± 0.056; with K562 [2], 0.802 ± 0.036.

Regarding `O=c1cc(N2CCNCC2)oc2c(-c3ccccc3)cccc12`, the relative cell viability in the experiment on IMR-90 turned out to be 0.987 ± 0.049; in the experiment with K562 [1], 0.828 ± 0.11; with K562 [2], 0.76 ± 0.034.

Consider `CCCCCCCCCCCCCCCCn1cc[n+](Cc2ccccc2)c1C` [eEF-2 Kinase Inhibitor, NH125], for which the relative cell viability is 0.948 ± 0.11 in the experiment on IMR-90, 0.506 ± 0.092 in the experiment with K562 [1] and 0.401 ± 0.1 in the experiment with K562 [2].

Consider `Cn1c(O)c(-c2[nH]c3ccccc3c2N=O)c2ccc(Br)cc21` [GSK-3 Inhibitor IX, Control, MeBIO], for which the relative cell viability in the experiment with IMR-90 was determined as 0.976 ± 0.047; with K562 [1], 0.964 ± 0.014; in the experiment on K562 [2], 0.8454 ± 0.0073.

With `COc1cc2c(cc1OC)-c1[nH]nc(Nc3cccc(F)c3)c1C2` [PDGF Receptor Tyrosine Kinase Inhibitor IV], the figures for the relative cell viability in the experiment with IMR-90, with K562 [1] and with K562 [2] were 0.43 ± 0.07, 0.0468 ± 0.0021 and 0.0404 ± 0.0032, respectively.

As for `COc1ccc(CNc2nc(N(CCO)CCO)nc3c2ncn3C(C)C)cc1` [Cdk2 Inhibitor III], the relative cell viability with IMR-90 is 0.927 ± 0.086; in the experiment on K562 [1], 0.855 ± 0.061; in the experiment on K562 [2], 0.772 ± 0.058.

For the compound `NS(=O)(=O)c1ccc(N=Nc2c(O)[nH]c3ccc(Br)cc23)cc1` [Cdk2 Inhibitor II], the relative cell viability was 1.22 ± 0.2 in the experiment with IMR-90, 0.839 ± 0.084 with K562 [1] and 0.825 ± 0.052 in the experiment on K562 [2].

Source of the values: the supplement of paper PMC4100887.
